Source: the supplement of paper PMC9925115
Structures can show the parent of a compound that is named as a salt.

System: FLX1 + dox-induced PRKAR1A G325D
Assay: difference in log2 fold change of viability vs plate median (dox-induced PRKAR1A G325D minus uninduced); higher = compound less effective when PKA is inhibited
Conditions: concentration: not stated (2 or 5 uM); 5 days
Experimental: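 For each plate a log2 fold change vs the plate median was derived, and the values without dox were subtracted from those with dox, averaged over three biological replicates.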

Structure (SMILES)	difference in log2 fold change of viability
CCc1cccc(CC)c1NC(=O)N1Cc2[nH]nc(NC(=O)c3ccc(N4CCN(C)CC4)cc3)c2C1	0.41
CCn1c2ccccc2c2cc(Nc3ccnc(NCCCN4CCOCC4)n3)ccc21	0.808
Cc1c(CN2CCN(C(=O)[C@H](C)O)CC2)sc2c(N3CCOCC3)nc(-c3cnc(N)nc3)nc12 [Apitolisib (GDC-0980, RG7422)]	0.628
Cc1ccc(NC(=O)c2ccc(CN3CCN(C)CC3)cc2)cc1Nc1nc(-c2cccnc2)cs1 [Masitinib (AB1010)]	0.682
Clc1ccc(Nc2nnc(Cc3ccncc3)c3ccccc23)cc1 [Vatalanib (PTK787) 2HCl]	0.168
CNC(=O)c1cc(COc2nnc(Nc3ccc(Cl)cc3)c3ccoc23)ccn1 [Telatinib]	0.0582
NC(=O)Nc1cc(-c2cccc(F)c2)sc1C(=O)N[C@H]1CCCNC1	-0.12
Cc1cnc(Nc2ccc(N3CCN(C)CC3)cc2)nc1Nc1cccc(S(=O)(=O)NC(C)(C)C)c1	-0.303
N#Cc1ccc2[nH]c(O)c(-c3ccc(CN4CCOCC4)cn3)c2c1	0.199
CS(=O)(=O)N1CCN(Cc2cc3nc(-c4cccc5[nH]ncc45)nc(N4CCOCC4)c3s2)CC1 [Pictilisib (GDC-0941)]	-0.0931
O=C1NC(=O)C(=Cc2ccc(-c3ccc(F)cc3)o2)S1 (stereo in doubt)	-0.0657
Cc1cc([C@@H](C)Nc2ccccc2C(=O)O)c2nc(N3CCOCC3)cc(=O)n2c1	0.0369
COc1cc2ncnc(Nc3ccc(F)c(Cl)c3)c2cc1NC(=O)/C=C/CN1CCCCC1	-0.0217
CCc1cc(Nc2nccc(-c3c(-c4ccc(OC)c(C(=O)Nc5c(F)cccc5F)c4)nc4ccccn34)n2)c(OC)cc1N1CCC(N2CCN(S(C)(=O)=O)CC2)CC1	0.164
COc1cc(N2CCC(N)CC2)ccc1Nc1ncc(Cl)c(-c2c[nH]c3ccccc23)n1	0.0117
Cc1nc(N)sc1-c1ccnc(Nc2ccc(N3CCOCC3)cc2)n1	0.455
COc1cccc(-c2cc(=O)c3ccccc3o2)c1N	-0.103
Cc1nc(NC(=O)N2CCC[C@H]2C(N)=O)sc1-c1ccnc(C(C)(C)C(F)(F)F)c1 [Alpelisib (BYL719)]	0.385
N#CC[C@H](C1CCCC1)n1cc(-c2ncnc3[nH]ccc23)cn1	0.145
CSc1cccc(Nc2ncc3cc(-c4c(Cl)cccc4Cl)c(=O)n(C)c3n2)c1	-0.0582

Structure (SMILES)	difference in log2 fold change of viability
CC(C)(C)c1ccc(S(=O)(=O)/C=C/C#N)cc1	0.145
Cn1c(Nc2ccc(C(F)(F)F)cc2)nc2cc(Oc3ccnc(-c4ncc(C(F)(F)F)[nH]4)c3)ccc21	-0.588
CNC(=O)c1cc(Oc2ccc(NC(=O)Nc3ccc(Cl)c(C(F)(F)F)c3)cc2)ccn1 [Sorafenib Tosylate]	-0.44
Cc1ccc(NC(=O)c2ccc(CN3CCN(C)CC3)cc2)cc1Nc1nccc(-c2cccnc2)n1 [Imatinib Mesylate (STI571)]	0.343
C=CC(=O)Nc1cccc(Sc2nc(Nc3ccc(N4CCN(C)CC4)cc3)ncc2Cl)c1	0.0442
Cc1[nH]c(/C=C2\C(=O)Nc3ccc(S(=O)(=O)N(C)c4cccc(Cl)c4)cc32)c(C)c1C(=O)N1CCN(C)CC1	0.163
N#Cc1c(Oc2ccc(F)c(NC(=O)Cc3cccc(C(F)(F)F)c3)c2)ccc2nc(NC(=O)C3CC3)sc12	-0.168
CN(C)CCOc1ccc(-c2nc(-c3ccncc3)c(-c3ccc4c(c3)CC/C4=N\O)[nH]2)cc1	-1.73
O=C(/C=C/c1ccc2ccccc2n1)c1ccncc1	-0.467
COc1cc2nccc(Oc3ccc(NC(=O)Nc4cc(C)on4)c(Cl)c3)c2cc1OC [Tivozanib (AV-951)]	-0.0533
Nc1ccc(C(=O)Nc2cccc(-c3nc(N4CCOCC4)c4oc5ncccc5c4n3)c2)cn1	0.262
COc1ccc(-c2ccc3c(N4CCOC[C@@H]4C)nc(N4CCOC[C@@H]4C)nc3n2)cc1CO	1.55
C[S+]([O-])c1ccc(-c2nc(-c3ccc(F)cc3)c(-c3ccncc3)[nH]2)cc1 (stereo not given)	-0.00802
COc1cc(CCc2cc(NC(=O)c3ccc(N4CC(C)NC(C)C4)cc3)n[nH]2)cc(OC)c1 (stereo not given)	-0.468
CO[C@@H](C(=O)N1Cc2[nH]nc(NC(=O)c3ccc(N4CCN(C)CC4)cc3)c2C1)c1ccccc1	0.428
CNC(=O)c1ccc(C)c(-n2c(C)cc(OCc3ccc(F)cc3F)c(Br)c2=O)c1	0.455
CCN1CCN(Cc2ccc(-c3cc4c(N[C@H](C)c5ccccc5)ncnc4[nH]3)cc2)CC1	-0.338
COc1cc2ncnc(Nc3cccc(Cl)c3)c2cc1OC [AG-1478 (Tyrphostin AG-1478)]	0.0422
CC[C@H](Nc1ncnc2[nH]cnc12)c1nc2cccc(F)c2c(=O)n1-c1ccccc1 [Idelalisib (CAL-101, GS-1101)]	0.00653
CC(=O)Nc1nc(C)c(-c2ccc(Cl)c(S(=O)(=O)NCCO)c2)s1	1.62
